Screens (PubChem BioAssay)
Compounds with a hit are over-represented: about 12% of the library has one in this group of screens.
JMJD2A Tudor: blocks the human JMJD2A Tudor domain. O75164. AlphaScreen JMJD2A-Tudor / H3K4me3 peptide binding. Potency, µM (doses to about 114 µM), for inactives: at the highest dose activity change, negative = inhibition, actives largely listed as inhibitors. actives 4.4% (n = 390,000); also: % is scaled to controls: 0 for no effect and ±100 for the full control effect; nearly all actives have a fitted effect of over 50% in size
BAZ2B block: blocks human BAZ2B. AlphaScreen BAZ2B-H3K14Ac peptide displacement. Potency, µM (titrated, usually from 114 µM), inactives show at the top dose activity change, negative = inhibition, hits mostly inhibitors. actives 4.4% (n = 360,000); also: % is scaled to controls: 0 for no effect and ±100 for the full control effect; nearly all actives have a fitted effect of over 60% in size
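AlphaScreen displacement: compounds (up to 110uM) incubated 30 min at room temperature with a preformed 50 nM BAZ2B/50 nM biotinylated H3K14Ac peptide complex in PBS pH 7.4 with Tween-20. Donor and acceptor beads at 10 ug/mL final added, 20 min light-protected before reading.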
Sfp inh: inhibitors of Bacillus subtilis Sfp phosphopantetheinyl transferase; Biochemical Sfp PPTase activity, qHTS; actives 3.5% (n = 310,000); Potency, µM, for the others: largest response in the series, negative = inhibition, usual class: inhibitors; Q9F4F7;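 also: the enzyme is Sfp with the accession as filed and its product quenches rhodamine fluorescence; 0% = enzyme reaction without inhibitor and -100% = no enzyme wells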
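Buffer: 50 mM Hepes-Na pH 7.6, 10 mM MgCl2, 0.01% Nonidet P-40, 0.01% BSA. Enzyme 15 nM, pre-exposed to compound 15 min; substrates then added and fluorescence change tracked over 30 min.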
G9a block: G9a (human) methyltransferase inhibition; Potency, µM (top dose mostly 102 µM), without a hit: top-dose activity, negative = inhibition, usual class: inhibitors; Q96KQ7; G9a H3K9 monomethylation, AlphaScreen, 2 h; actives 8.8% (n = 350,000); AID 504332; also: % is scaled to controls: 0 for no effect and ±100 for the full control effect; nearly all actives have a fitted effect of over 75% in size
Target sequence (Q96KQ7 913-1193 limits assumed): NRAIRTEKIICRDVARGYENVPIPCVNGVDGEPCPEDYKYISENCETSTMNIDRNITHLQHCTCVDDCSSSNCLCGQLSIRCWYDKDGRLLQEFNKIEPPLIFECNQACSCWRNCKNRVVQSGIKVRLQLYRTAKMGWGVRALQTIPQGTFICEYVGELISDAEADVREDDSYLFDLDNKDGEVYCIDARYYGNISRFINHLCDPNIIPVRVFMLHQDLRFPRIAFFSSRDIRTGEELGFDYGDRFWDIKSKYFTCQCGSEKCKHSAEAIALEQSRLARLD
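Enzyme 20 nM + cpd, 15 min RT; add b-H3K9 pep 500 nM / SAM 20 uM; 2 h RT; anti-H3K9me1 Ab 0.5 ug/mL + SA donor / anti-rabbit acceptor beads 20 ug/mL each, 10 min; AlphaScreen read.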
HP1b binding inh: blocks HP1-beta chromodomain binding to methylated histone tails. actives 0.56% (n = 390,000). Potency, µM (titrated, usually from 114 µM), without a hit: at the highest dose activity change, negative = inhibition, most hits filed as inhibitors. AlphaScreen HP1-beta / biotin-H3K9me3 peptide binding; also: nearly all actives have a fitted effect of over 70% in size
Target sequence (P83916 whole entry, looked up): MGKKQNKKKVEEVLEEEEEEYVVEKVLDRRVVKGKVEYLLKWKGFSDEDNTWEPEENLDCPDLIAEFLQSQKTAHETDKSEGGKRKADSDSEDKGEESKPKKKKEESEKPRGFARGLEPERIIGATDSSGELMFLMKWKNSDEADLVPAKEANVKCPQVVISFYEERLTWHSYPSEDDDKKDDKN
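Compound inhibition of the preformed complex between 50 nM HP1-beta and 50 nM biotinylated H3K9me3 peptide was read by AlphaScreen. Buffer was PBS pH 7.4 with 0.01% Tween-20. Incubations ran 30 min at room temperature, with 10 ug/mL donor/acceptor beads.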
L3MBTL1 block: inhibitors of human L3MBTL1; Q9Y468; AlphaScreen L3MBTL1–H3K9me1 peptide binding; Potency, µM (series often up to 57.1 µM), without a hit: at the highest dose activity, negative = inhibition, most hits filed as inhibitors; actives 0.66% (n = 230,000); AID 485360; also: % is scaled to controls: 0 for no effect and ±100 for the full control effect; nearly all actives have a fitted effect of over 60% in size
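AlphaScreen assay: L3MBTL1 (50 nM final) was preincubated 30 min at room temperature with biotinylated H3(1-15)K9me1 peptide (75 nM final), then 30 min with library compounds; streptavidin donor and nickel chelate acceptor beads (10 ug/mL final) added, 30 min dark.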
* hit, by the source's call; ? = inconclusive; nt = not tested or not shown; ! = not active in a repeat; [ ] = remark or other dose. Calls follow the shape of the dose curve; as a rule, active = well fitted curve in the direction sought with a large enough effect; inconclusive = small, poorly fitted or top-dose-only effect, or another doubt; inactive = no such curve, though single readings can be large; an effect the other way counts as inactive or inconclusive. Potency is read from the fitted curve at half-maximal effect.

SMILES	JMJD2A Tudor	BAZ2B block	Sfp inh	G9a block	HP1b binding inh	L3MBTL1 block
CCCCC1=CC2=C(c3ccco3)C(=O)C(C)(OC(=O)c3ccc(OC)cc3)C(=O)C2=CN1Cc1ccco1 (stereo unspecified)	?	?	45µM*	-41%[59 µM]	-13%	nt
O=C(CSc1nnc(Cn2c(=O)sc3ccccc32)n1-c1ccccc1)N1CCOCC1	5%	9%	56µM*	45µM*	42%	-4%
CCc1ccccc1NC(=O)C(=O)NCCCN1CCOCC1	-10%	2%	nt	-41%[59 µM]	31%	nt
Cc1ccc(C)c(S(=O)(=O)N/N=C/c2ccc(F)cc2)c1	-22%	-4%	-29%	11µM*	27%	-2%
CCn1c(CNc2cccc(C(F)(F)F)c2)n[nH]c1=S	50µM*	-11%	-12%	nt	22%	7%
COc1ccc(CN2CCN(c3ncccn3)CC2)c(C)c1C	18µM*	56µM*	-21%	4.5µM*	?	8%
OCCN(Cc1ccccc1)Cc1cccc(Cl)c1Cl	10µM*	50µM*	?	?	?	0%
O=C(Cc1ccccc1)NCC(=O)OCC(=O)c1cccc2ccccc12	-6%[57.1 µM]	nt	nt	nt	17%[57 µM]	nt
COc1ccc(N2C(=O)C(=O)/C(=C(/O)c3ccc(C)cc3)C2c2cccnc2)cc1 (stereo unspecified)	?	56µM*	-9%	?	0%	7%
CCN(CC)c1cc(C)c2cc(NC(=O)/C=C/c3cc(OC)c(OC)c(OC)c3)ccc2n1	?	?	nt	?	-8%	nt
O=Cc1ccc(-c2ccccc2C(=O)O)o1	-3%	-22%	11%	?	11%	-10%
O=C(C=Cc1ccccc1)c1ccc([N+](=O)[O-])cc1	-33%	nt	nt	nt	-20%	nt
COc1ccccc1NC(=O)Nc1nc(CC(=O)Nc2cc(F)ccc2F)cs1	-34%	-37%	nt	32µM*	-17%	-9%
CCn1cc(C(=O)NCCOC)c(=O)c2cc(S(=O)(=O)N3CCOCC3)ccc21	-1%	nt	nt	0%[59 µM]	34%	nt
O=c1cnnc(N/N=C/c2ccc3c(c2)OCO3)[nH]1	-6%[11.4 µM]	-27%	?	45µM*	20%	nt
Cc1cc(-c2cc(-c3ccc(Cl)cc3)nc(N)c2C#N)co1	40µM*	?	10µM*	?	-9%	-7%
CC1Cc2c([nH]c3ccccc23)C2c3ccccc3CN12 (stereo unspecified)	?	4%	-9%	25µM*	-7%	nt
CCCCn1cc2c(c1-c1ccc(Br)cc1)c(=O)n(C)c(=O)n2C	-26%	-24%	nt	?	22%	nt
COC(=O)c1ccc(OCC(O)CN2CCN(C(=O)c3ccco3)CC2)c(OC)c1 (stereo unspecified)	-11%	-23%	15%	10%	35%	nt
COC(=O)CC1C(=O)NCCN1C(=O)CSc1nnc(Nc2ccc(C)cc2)s1 (stereo unspecified)	-1%	8%	14%	40µM*	36%	nt
CSc1ncccc1C(=O)N1CCCC(C(=O)c2ccc3ccccc3c2)C1 (stereo unspecified)	-15%	-15%	-12%	nt	36%	-13%
CCOc1ccccc1CN1CCNC(=O)C1CC(=O)NC1CCCCCC1 (stereo unspecified)	?	-9%	1%	?	18%	nt
COc1cc(C(C)=O)ccc1OCC(O)CNCC(O)c1ccccc1 (stereo unspecified)	28µM*	56µM*	-23%	24%	?	nt
Cc1nc(SCC(=O)N(C)Cc2ccco2)c2c(C)c(C)sc2n1	-28%[57.1 µM]	-26%	-12%	50µM*	24%	-5%
COc1ccc(OC(C)c2nc3ccccc3[nH]2)cc1 (stereo unspecified)	-21%	-24%	nt	-44%[59 µM]	34%	nt
SMILES	JMJD2A Tudor	BAZ2B block	Sfp inh	G9a block	HP1b binding inh	L3MBTL1 block
CCN1CCc2c(sc(-n3cccc3)c2C(CCC(C)C)NC(=O)NCCC(=O)OC)C1 (stereo unspecified)	?	-17%	nt	?	4%	nt
COCCN1C(=O)C(=O)/C(=C(/O)c2cccc(OC)c2)C1c1ccco1 (stereo unspecified)	?	79µM*	-7%	nt	4%	?
COc1ccc(NC(=O)c2cc(OCCCN(C)C)nn2Cc2ccccc2)cc1	nt	nt	-16%	nt	nt	nt
COC(=O)c1ccc(CNC(=O)Cn2cnc(C(=O)Nc3ccc(C)c(C)c3)n2)cc1	-8%	nt	nt	nt	22%	-1%
COc1ccc(-c2ccc(C(=O)O)o2)c([N+](=O)[O-])c1	-6%	?	?	56µM*	17%	-8%
Cc1c(C(=O)NN)nc2ccccn12	-16%	-4%	-8%	42%[59 µM]	16%	5%
CC(=O)c1ccc(NC(=O)CN(C)S(=O)(=O)c2cc3c(cc2Cl)NC(=O)CO3)cc1	-15%	-20%	nt	5%[59 µM]	25%	nt
Cc1ccc(C(C[N+](=O)[O-])Sc2ccc(N)cc2)cc1 (stereo unspecified)	-26%	?	5.6µM*	40µM*	-1%	-16%
N#Cc1c(NC(=S)NC(=O)c2ccccc2)sc2c1CCN(CCc1ccccc1)C2	nt	-12%	56µM*	40µM*	nt	-5%
COc1cc(-n2nc(C)c3c2OC(N)=C(C#N)C3c2ccccc2)c(Cl)c(Br)c1O (stereo unspecified)	-33%[11.4 µM]	45µM*	7%	?	45µM*	nt
CSC1=NC(C)(C)C=C(/C=C/c2ccc(Cl)cc2)N1	?	?	40µM*	28µM*	?	-11%
COc1ccc(/C(N)=N/O)cc1O	-8%	6%	15%	8%	11%	-3%
O=C(Nc1ccc([N+](=O)[O-])cc1Cl)c1cc(Cl)ccc1O	?	-3%	0%	7.9µM*!	11%	-4%
CC(Sc1nc2ccccc2c(=O)[nH]1)C(=O)O (stereo unspecified)	-8%	-7%	4%	3.2µM*	13%	nt
Cc1ccc(CNC(=O)c2ccc(N3CCC4(CC3)CC(c3ccccc3)=NO4)c(NC(=O)c3ccc(Cl)c([N+](=O)[O-])c3)c2)cc1	-10%	7%	nt	20%[2.33 µM]	30%	1%
O=C(NC1CC1)c1ccc(Cn2c(SCc3ccccc3F)nc3cccnc32)cc1	4%	-11%	nt	1%[59 µM]	29%	nt
O=C(CSc1ccc(-c2cccs2)nn1)Nc1cccc(F)c1	-16%	-38%	nt	18µM*	26%	nt
CCn1c(CSc2nc3ccccc3s2)nc2ccccc21	-8%	-3%	-17%	10µM*	31%	nt
Cc1ccc(C)c(N2CC(=O)N(c3cc(C)ccc3C)CC2=O)c1	-13%	-2%	15%	32%[12.7 µM]	15%	2%
O=C(CN1CCCCC1)Nc1ccc(N2CCCCCC2)cc1	50µM*	14µM*	-21%	18µM*	?	-16%
Nc1nc(Cl)nc2c1ncn2[C@@H]1O[C@H](CO)[C@H](O)C1F (stereo partly specified)	nt	nt	11%	25%[59 µM]	nt	nt
